Measured values: PubChem BioAssay (Tox21)
Inconclusive results are not listed. The source made the active and inactive calls. Unless noted, calls follow the shape of the dose curve; as a rule, active = well fitted curve in the direction sought with a large enough effect in the repeat runs; inconclusive = weak or mixed curves; inactive = no such curve, though single readings can be large; an effect the other way counts as inactive or inconclusive.

What was measured:
[1] = qHTS assay for small molecule agonists of the p53 signaling pathway (AID 651631; calls by dose curve; also: nearly all actives have a fitted effect of over 15% in size)
Outline: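 HCT-116 p53RE-bla reporter line, 16 h compound treatment at 37 °C, then fluorescence after 2 h with B/G FRET substrate.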

[2] = qHTS assay for small molecules that induce genotoxicity in human embryonic kidney cells expressing luciferase-tagged ATAD5 (AID 651632); also: nearly all actives have a fitted effect of over 15% in size
Outline: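 A rise in luciferase signal from ATAD5-tagged HEK293T cells marks genetic stress. Cells were exposed to compounds for 16 hr at 37C, 5% CO2, then luciferase was quantified after a 30 min room-temperature incubation with Amplite.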

[3] = qHTS assay for small molecule agonists of the p53 signaling pathway - cell viability (AID 651633; calls by dose curve;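 also: p53RE-bla HCT reporter cells with a stable beta-lactamase p53 reporter; series mostly up to about 83 µM; nearly all actives have a fitted effect of over 30% in size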)
Outline: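 p53RE-bla cells, seeded at 4,000 per well and rested 5 h at 37 C/5% CO2, received compounds in DMSO for 16 h at 37 C. CellTiter-Glo was then added, and luminescence was read after 30 min at room temperature to gauge cytotoxicity.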

[4] = qHTS assay for small molecules that induce genotoxicity in human embryonic kidney cells expressing luciferase-tagged ATAD5 - cell viability (AID 651634; calls by dose curve; also: nearly all actives have a fitted effect of over 25% in size)
Outline: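 Cytotoxicity counter-readout: after 15.5 hr compound treatment at 37C, live-cell protease activity in ATAD5-luciferase HEK293T cells measured by CellTiter-Fluor fluorescence, 30 min development at 37C.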

[5] = qHTS assay for small molecule disruptors of the mitochondrial membrane potential - cell viability (AID 720634; calls by dose curve;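 also: human HepG2 liver cancer cells; series mostly up to about 83 µM; nearly all actives have a fitted effect of over 20% in size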)
Outline: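 Cytotoxicity was quantified from ATP content by CellTiter-Glo luminescence in the same wells as the MMP dye read-out. HepG2 (2,000 cells/well) were plated overnight and exposed to compounds for 1 hr at 37 C.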

[6] = qHTS assay to test for compound auto fluorescence at 590 nm (red) in HepG2 cells (AID 720674)
Outline: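 Compound auto-fluorescence is scored relative to Rose Bengal sodium, measured at 540/590 nm in live HepG2 cultures after 1 hr compound contact (37 C, 5% CO2).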

[7] = qHTS assay to test for compound auto fluorescence at 535 nm (green) in HepG2 cells (AID 720675)
[8] = qHTS assay to test for compound auto fluorescence at 460 nm (blue) in HEK293 cells (AID 720678)
Outline: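 Triamterene serves as the blue fluorophore standard. Compound signal at 405/460 nm is read in HEK293 wells (2,000 cells, 10% dialyzed FBS) after overnight treatment at 37C.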

[9] = qHTS assay to test for compound auto fluorescence at 590 nm (red) in HEK293 cells (AID 720679)
Outline: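 We plated HEK293 cells in 10% dialyzed FBS medium, let them adhere for 4-5 hr, then added 23 nL compound. Overnight at 37C and 5% CO2 preceded fluorescence measurement at 540/590nm.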

[10] = qHTS assay to test for compound auto fluorescence at 535 nm (green) in HEK293 cells (AID 720680)
[11] = qHTS assay to test for compound auto fluorescence at 460 nm (blue) in HEK293 cell free culture (AID 720681)
Outline: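 Test compounds were pinned into cell-free culture medium (DMEM with 10% FBS) and fluorescence was read directly at Ex/Em 405/460 nm. Signals were expressed as fluorescence equivalents of triamterene, with DMSO vehicle as control.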

[12] = qHTS assay to test for compound auto fluorescence at 535 nm (green) in HEK293 cell free culture (AID 720682)
Outline: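 Steps: dispense DMEM/10% FBS into empty wells; pin in compound or DMSO; measure fluorescence at 485/535 nm. Values are fluorescein equivalents.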

[13] = qHTS assay to test for compound auto fluorescence at 590 nm (red) in HEK293 cell free culture (AID 720683)
Outline: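 Tox21 10K library compounds were pinned into cell-free DMEM with 10% FBS and fluorescence was read at excitation 540 nm. Activity is expressed as Rose Bengal sodium equivalency.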

[14] = qHTS assay to test for compound auto fluorescence at 590 nm (red) in HepG2 cell free culture (AID 720684)
Outline: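 Ex 540 / Em 590 nm read of compound in cell-free MEM (10% FBS). Rose Bengal sodium reference.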

[15] = qHTS assay to test for compound auto fluorescence at 460 nm (blue) in HepG2 cell free culture (AID 720685)
Outline: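 Cell-free plates of MEM plus 10% FBS received 23 nL compound or DMSO vehicle; blue-channel (405/460 nm) intensity scored against triamterene as reference fluorophore.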

[16] = qHTS assay to test for compound auto fluorescence at 535 nm (green) in HepG2 cell free culture (AID 720686)
[17] = qHTS assay to test for compound auto fluorescence at 460 nm (blue) in HepG2 cells (AID 720687)
Outline: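 Cells (2,000/well in MEM with 10% FBS) attached overnight at 37 C, then were exposed to compound or DMSO for 1 hr at 37 C, 5% CO2. Fluorescence read at Ex/Em 405/460 nm, expressed as triamterene-equivalent signal.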

[18] = target: Glucocorticoid receptor (Homo sapiens) (UniProt P04150); assay: qHTS assay to identify small molecule agonists of the glucocorticoid receptor (GR) signaling pathway (AID 720691; active = well fitted activation curve with a large enough effect in the signal ratio in the repeat runs, not every such curve was filed as active; the % refers to the signal ratio)
Glucocorticoid receptor (Homo sapiens), sequence (P04150 whole entry, looked up): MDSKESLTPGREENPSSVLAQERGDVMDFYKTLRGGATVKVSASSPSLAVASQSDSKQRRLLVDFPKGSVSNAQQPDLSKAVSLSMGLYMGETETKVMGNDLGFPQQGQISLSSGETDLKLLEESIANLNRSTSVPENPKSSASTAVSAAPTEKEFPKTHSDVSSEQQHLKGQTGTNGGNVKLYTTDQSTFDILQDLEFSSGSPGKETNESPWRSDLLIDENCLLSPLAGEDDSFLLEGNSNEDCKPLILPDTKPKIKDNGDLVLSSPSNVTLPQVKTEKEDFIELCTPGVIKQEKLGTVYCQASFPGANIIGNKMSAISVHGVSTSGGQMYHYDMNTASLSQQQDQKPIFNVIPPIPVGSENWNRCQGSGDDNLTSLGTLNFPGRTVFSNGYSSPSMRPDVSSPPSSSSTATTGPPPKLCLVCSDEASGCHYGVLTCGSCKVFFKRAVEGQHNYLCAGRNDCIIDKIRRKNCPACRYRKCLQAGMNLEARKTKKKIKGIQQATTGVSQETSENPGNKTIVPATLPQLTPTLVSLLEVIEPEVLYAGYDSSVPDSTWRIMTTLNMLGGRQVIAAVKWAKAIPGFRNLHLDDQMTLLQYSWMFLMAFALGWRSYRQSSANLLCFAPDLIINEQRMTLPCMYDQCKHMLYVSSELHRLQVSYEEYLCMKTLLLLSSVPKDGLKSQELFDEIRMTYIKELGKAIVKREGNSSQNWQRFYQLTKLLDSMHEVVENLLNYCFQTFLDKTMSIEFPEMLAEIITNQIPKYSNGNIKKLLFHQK
Outline: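 Agonist-mode qHTS in HeLa cells stably expressing a glucocorticoid-response-element beta-lactamase reporter. Fluorescence intensity read with FRET substrate (2 h, room temperature) after 18 h compound treatment at 37 C.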

[19] = target: Glucocorticoid receptor (Homo sapiens) (UniProt P04150); assay: qHTS assay to identify small molecule antagonists of the glucocorticoid receptor (GR) signaling pathway (AID 720692; active = well fitted inhibition curve with a large enough effect in the signal ratio in the repeat runs, not every such curve was filed as active; the % refers to the signal ratio)
Outline: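 Inhibition of dexamethasone-driven (5 nM final) beta-lactamase expression was measured in GRE-reporter HeLa cells over 18 h at 37C. Fluorescence was read after 2 h with the B/G FRET substrate at room temperature.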

[20] = qHTS assay for small molecule disruptors of the mitochondrial membrane potential (AID 720635)
Outline: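 HepG2 cells (2,000/well) attached overnight at 37C, then took compound for 1 hr at 37C, 5% CO2. Mito-MPS dye was added for 30 min; fluorescence was read at 490/535 nm (monomers) and 540/590 nm (aggregates).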
% is scaled to controls: 0 for no effect and ±100 for the full control effect.

CC(C)(C)NCC(O)COc1cccc2c1CCC(=O)N2 (stereo not given)
inactive: Potency [1] | Potency [2] | outcome [3] | outcome [4] | outcome [5] | fluorescence, relative to Rose Bengal [6] -0.0368% [at 18.6 µM] | fluorescence, % of fluorescein control [7] -0.225% [at 18.6 µM] | fluorescence, % of triamterene [8] 0.0079% [at 18.6 µM] | fluorescence, % of fluorescent control [9] 0.0747% [at 18.6 µM] | fluorescence, % of fluorescein [10] 0.0295% [at 18.6 µM] | fluorescence, % of fluorescent control [11] 0.183% [at 18.6 µM] | activity change [12] -0.0136% [at 18.6 µM] | fluorescence, % of fluorescent control [13] -0.0457% [at 18.6 µM] | fluorescence, % of Rose Bengal [14] -0.307% [at 18.6 µM] | fluorescence, % of fluorescent control [15] -0.0069% [at 18.6 µM] | fluorescence, % of fluorescein control [16] -0.0625% [at 18.6 µM] | fluorescence, % of fluorescent control [17] 0.113% [at 18.6 µM] | Potency [18] | outcome [19]

COCCCOc1cc(C[C@@H](C[C@H](N)[C@@H](O)C[C@H](C(=O)NCC(C)(C)C(N)=O)C(C)C)C(C)C)ccc1OC
inactive: Potency [1] | Potency [2] | outcome [3] | outcome [4] | outcome [5] | Potency [20] | outcome [6] | outcome [7] | outcome [9] | outcome [10] | outcome [11] | outcome [12] | outcome [13] | outcome [14] | outcome [16] | outcome [17] | Potency [18] | outcome [19]

C=C(C)C(=O)OCCCC
inactive: Potency [1] | Potency [2] | outcome [4] | outcome [5] | outcome [6] | outcome [7] | outcome [8] | outcome [9] | outcome [10] | outcome [11] | outcome [12] | outcome [13] | outcome [14] | outcome [15] | outcome [16] | outcome [17]

O=Cc1ccc(C(=O)O)cc1
inactive: Potency [1] | Potency [2] | outcome [4] | outcome [5] | Potency [20] | outcome [6] | outcome [7] | outcome [8] | outcome [9] | outcome [10] | outcome [11] | outcome [13] | outcome [15] | outcome [16] | outcome [17] | Potency [18] | outcome [19]

COc1cc2nc(N3CCN(C(=O)C4CCCO4)CC3)nc(N)c2cc1OC (stereo not given)
inactive: Potency [1] | Potency [2] | outcome [3] | outcome [4] | outcome [5] | outcome [6] | outcome [7] | outcome [8] | outcome [9] | outcome [10] | outcome [11] | outcome [13] | outcome [14] | outcome [15] | outcome [16] | outcome [17] | Potency [18] | outcome [19]

O=c1[nH]c(=O)c2cn[nH]c2[nH]1
inactive: Potency [1] | Potency [2] | outcome [3] | outcome [4] | outcome [5] | outcome [6] | outcome [7] | outcome [8] | outcome [9] | outcome [10] | outcome [11] | outcome [13] | outcome [15] | outcome [16] | outcome [17] | Potency [18] | outcome [19]

O=C1Nc2ccccc2C1=O
inactive: Potency [1] | Potency [2] | outcome [4] | outcome [5] | outcome [6] | outcome [7] | outcome [8] | outcome [9] | outcome [10] | outcome [11] | outcome [12] | outcome [13] | outcome [14] | outcome [15] | outcome [16] | outcome [17] | Potency [18] | outcome [19]

CC(=O)Nc1ccc(S(=O)(=O)Nc2cc(C)on2)cc1
inactive: Potency [1] | Potency [2] | outcome [4] | outcome [5] | Potency [20] | outcome [6] | outcome [7] | outcome [8] | outcome [9] | outcome [10] | outcome [11] | outcome [12] | outcome [13] | outcome [14] | outcome [15] | outcome [16] | outcome [17] | Potency [18] | outcome [19]

C/C=C(\C)C=O
inactive: Potency [1] | Potency [2] | outcome [3] | outcome [4] | outcome [6] | outcome [7] | outcome [8] | outcome [9] | outcome [10] | outcome [11] | outcome [12] | outcome [13] | outcome [15] | outcome [16] | outcome [17]

C/C=C/C(=O)CCCC
inactive: Potency [1] | Potency [2] | outcome [4] | outcome [5] | Potency [20] | outcome [6] | outcome [7] | outcome [8] | outcome [9] | outcome [10] | outcome [11] | outcome [12] | outcome [13] | outcome [15] | outcome [16] | outcome [17]

COC(=O)C(c1ccccc1Cl)N1CCc2sccc2C1 (stereo not given)
inactive: Potency [1] | Potency [2] | outcome [4] | outcome [5] | Potency [20] | outcome [6] | outcome [7] | outcome [8] | outcome [9] | outcome [10] | outcome [11] | outcome [12] | outcome [13] | outcome [14] | outcome [15] | outcome [16] | outcome [17] | Potency [18] | outcome [19]

Nc1ccc(C(=O)NCC(=O)O)cc1
inactive: Potency [1] | Potency [2] | outcome [4] | outcome [5] | fluorescence, relative to Rose Bengal [6] 0.477% [at 18.6 µM] | fluorescence, % of fluorescein control [7] 0.0596% [at 18.6 µM] | fluorescence, % of triamterene [8] -0.0255% [at 18.6 µM] | fluorescence, % of fluorescent control [9] -0.524% [at 18.6 µM] | fluorescence, % of fluorescein [10] -0.0255% [at 18.6 µM] | fluorescence, % of fluorescent control [11] 0.0205% [at 18.6 µM] | activity change [12] -0.0258% [at 18.6 µM] | fluorescence, % of fluorescent control [13] -0.0926% [at 18.6 µM] | fluorescence, % of Rose Bengal [14] -0.0233% [at 18.6 µM] | fluorescence, % of fluorescent control [15] -0.124% [at 18.6 µM] | fluorescence, % of fluorescein control [16] 0.0021% [at 18.6 µM] | fluorescence, % of fluorescent control [17] -0.0546% [at 18.6 µM] | Potency [18] | outcome [19]

C/C(Cl)=C/CCl
inactive: Potency [1] | Potency [2] | outcome [4] | outcome [5] | Potency [20] | outcome [6] | outcome [7] | outcome [8] | outcome [9] | outcome [10] | outcome [11] | outcome [12] | outcome [13] | outcome [14] | outcome [15] | outcome [17]

CC(=O)Oc1ccc(C(C)=O)cc1
inactive: Potency [1] | Potency [2] | outcome [3] | outcome [4] | outcome [5] | outcome [6] | outcome [7] | outcome [8] | outcome [9] | outcome [10] | outcome [11] | outcome [13] | outcome [14] | outcome [15] | outcome [16] | outcome [17]

CCCCCCCCCCCCCCCC(=O)OC
inactive: Potency [1] | Potency [2] | outcome [3] | outcome [4] | fluorescence, relative to Rose Bengal [6] 0.0004% [at 18.6 µM] | fluorescence, % of fluorescein control [7] -0.0233% [at 18.6 µM] | fluorescence, % of triamterene [8] 0.179% [at 18.6 µM] | fluorescence, % of fluorescent control [9] -0.225% [at 18.6 µM] | fluorescence, % of fluorescein [10] -0.0119% [at 18.6 µM] | fluorescence, % of fluorescent control [11] -0.0484% [at 18.6 µM] | activity change [12] -0.0305% [at 18.6 µM] | fluorescence, % of fluorescent control [13] -0.033% [at 18.6 µM] | fluorescence, % of Rose Bengal [14] 0.0231% [at 18.6 µM] | fluorescence, % of fluorescent control [15] -0.0427% [at 18.6 µM] | fluorescence, % of fluorescein control [16] -0.0231% [at 18.6 µM] | fluorescence, % of fluorescent control [17] 0.0931% [at 18.6 µM] | Potency [18] | outcome [19]
